Records with an inconclusive call do not appear. A number with no mark means an inactive call. Activity calls are given as the source filed them. Calls follow the shape of the full dose curve; tested in HEK293 reporter line.
Test: qHTS for Inhibitors of the Functional Ribonucleoprotein Complex (vRNP) of Lassa (LASV) Arenavirus: LASV Primary Screen - GLuc reporter signal (AID 1347082); also: nearly all actives have a fitted effect of over 60% in size
Conditions: LASV minigenome vRNP, Gaussia luciferase reporter; series mostly up to 57.5 µM; activity change, negative = inhibition: at the top concentration
For `CCNC(=O)Nc1ccc(Oc2ncnc(N)c2C=NOC)cc1Cl`, the “activity change, negative = inhibition” value was -6.15%.
For `Clc1cccc(-n2nnnc2NCc2ccccc2Oc2ccccn2)c1Cl`, the “activity change, negative = inhibition” value was -7.75%.
In the case of `COC(=O)N[C@H](C(=O)N1CCC[C@@H]1c1ncc(-c2ccc(-c3ccc(-c4cnc([C@@H]5CCCN5C(=O)[C@@H](NC(=O)OC)C(C)C)[nH]4)cc3)cc2)[nH]1)C(C)C`, the “activity change, negative = inhibition” value is reported as -1.54%.
For `COc1cc([C@H]2Oc3cc([C@H]4Oc5cc(O)cc(O)c5C(=O)[C@H]4O)ccc3O[C@H]2CO)ccc1O`, the “activity change, negative = inhibition” value was -5.43%.
In the case of `COc1ccc(-c2coc3cc(O)ccc3c2=O)cc1`, the Potency is reported as “inactive”.
For `CON=C(C(=O)N[C@@H]1C(=O)N2C(C(=O)OCOC(=O)C(C)(C)C)=C(C=Cc3scnc3C)CS[C@H]12)c1csc(N)n1`, the “activity change, negative = inhibition” value was 2.72%.
With `CCNC(=O)Nc1ccc2ncc(Nc3ccc(C)cc3)nc2n1` the “activity change, negative = inhibition” value was -31.9%.
For `CN(C)c1ccccc1CN1CCCN(Cc2ccccc2N(C)C)C1c1ccncc1`, the “activity change, negative = inhibition” value was -37.2%.
With `O=C(C[C@@H]1CC=CCCC(=O)O[C@H](c2ccccc2)CNC1=O)NCc1ccc(Cl)cc1` the “activity change, negative = inhibition” value was -4.87%.
With `COC1CCC(C(=O)c2ccc3nc4c(cc3c2)CCCO4)CC1` (configuration not stated) the “activity change, negative = inhibition” value was -4.46%.
With `CN(C1CCc2c(c3ccccc3n2CC(=O)O)C1)S(=O)(=O)c1ccc(F)cc1` (configuration not stated) the “activity change, negative = inhibition” value was -1.04%.
With `CNC[C@@H](O)[C@@H](O)[C@H](O)[C@H](O)CO` the “activity change, negative = inhibition” value was -1.23%.
With `CC(=O)O[C@]1(C(C)=O)CC[C@H]2[C@@H]3C=C(C)C4=CC(=O)CC[C@]4(C)[C@@H]3CC[C@@]21C` the “activity change, negative = inhibition” value was 4.23%.
In the case of `O=C1Nc2ccc(I)cc2C1=Cc1cc(Br)c(O)c(Br)c1`, the “activity change, negative = inhibition” value is reported as -2.03%.
In the case of `CN(C)CCC=C1c2ccccc2COc2ccc(CC(=O)O)cc21`, the “activity change, negative = inhibition” value is reported as -0.83%.
For `C=C[C@@H]1CN2CCC1C[C@@H]2C(O)c1ccnc2ccc(OC)cc12` (some centres not stated), the “activity change, negative = inhibition” value was 2.78%.
In the case of `COc1cc(/C=C/C(=O)OC2CC3CCC2(C)C3(C)C)ccc1O` (configuration not stated), the “activity change, negative = inhibition” value is reported as -2.95%.
With `COc1cc(O)c2c(c1)C(=O)c1cc(C)cc(O)c1C2=O` the “activity change, negative = inhibition” value was -7.95%.
With `NC1CCC(Nc2nc(Nc3ccc(C(=O)N4CCCCC4)cc3)c3ncn(-c4cccc(F)c4)c3n2)CC1` (configuration not stated) the “activity change, negative = inhibition” value was 0.224%.
With `NC(=O)NN=Cc1ccc([N+](=O)[O-])o1` the “activity change, negative = inhibition” value was 7.6%.
In the case of `CCOC(=O)O[C@]1(C(=O)OCCl)CC[C@@H]2[C@H]3CCC4=CC(=O)C=C[C@]4(C)[C@@H]3[C@@H](O)C[C@@]21C`, the “activity change, negative = inhibition” value is reported as 9.5%.
With `O=C(NCc1ccccc1)[C@H](Cc1ccccc1)NC(=O)[C@@H]1O[C@@H]1C(=O)NCCc1ccc(O)cc1` the “activity change, negative = inhibition” value was -31.4%.
With `C[N+]1(C)[C@@H]2C[C@@H](OC(=O)C(O)(c3cccs3)c3cccs3)C[C@H]1[C@@H]1O[C@@H]12` the “activity change, negative = inhibition” value was -1.71%.
With `O=C(CS(=O)Cc1ccco1)NCC=CCOc1cc(CN2CCCCC2)ccn1` (configuration not stated) the “activity change, negative = inhibition” value was -8.22%.
With `CCOC(=O)N1CCN([N+]([O-])=NOc2cc(ON=[N+]([O-])N3CCN(C(=O)OCC)CC3)c([N+](=O)[O-])cc2[N+](=O)[O-])CC1` the “activity change, negative = inhibition” value was 2.51%.
In the case of `CC(C)(C)[C@H](NC(=O)c1ccc(N)c(Cl)c1)C(=O)N1CCC[C@@H]1C(=O)N[C@H](C#N)CC(=O)O`, the activity change, negative = inhibition is reported as -4.12% [at 5.82 µM].
In the case of `CN(C)CCOc1ccc(-c2nc(-c3ccc4c(c3)CCC4=NO)c(-c3ccncc3)[nH]2)cc1`, the “activity change, negative = inhibition” value is reported as 26.1%.

From PubChem BioAssay (NCATS)
% is scaled to controls: 0 for no effect and ±100 for the full control effect.
